# Measurements from paper PMC7862700, “An all-to-all approach to the identification of sequence-specific readers for epigenetic DNA modifications on cytosine”.
# What was measured:
# Assay in all cases: DAPPL (digital affinity profiling via proximity ligation, sequencing); 10 mM Tris-HCl pH 7.5, 50 mM NaCl, 1 mM DTT, 4% glycerol, room temperature, 30 min; GST-TFs on glutathione beads, 16-mer random dsDNA library, 0.1% formaldehyde crosslink after washing; high values mean tight binding
# Details in all cases: protein: recombinant; tags: N-terminal GST; dsDNA, one strand shown
# FLI1 = target: T1, FLI1 (Homo sapiens, UniProt Q01543 1-452)
# T1 sequence: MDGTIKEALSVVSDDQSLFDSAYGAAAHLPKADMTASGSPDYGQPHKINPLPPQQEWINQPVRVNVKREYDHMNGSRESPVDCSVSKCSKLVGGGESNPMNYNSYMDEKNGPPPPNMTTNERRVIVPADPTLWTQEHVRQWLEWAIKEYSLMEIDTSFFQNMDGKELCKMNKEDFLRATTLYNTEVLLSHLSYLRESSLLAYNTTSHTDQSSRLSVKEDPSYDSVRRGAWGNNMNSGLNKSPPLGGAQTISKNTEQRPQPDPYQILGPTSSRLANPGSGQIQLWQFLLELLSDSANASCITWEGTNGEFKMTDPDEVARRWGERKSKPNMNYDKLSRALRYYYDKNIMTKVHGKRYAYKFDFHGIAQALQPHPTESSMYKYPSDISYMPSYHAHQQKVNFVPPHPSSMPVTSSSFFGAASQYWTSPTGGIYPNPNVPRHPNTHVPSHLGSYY
# Outline: (§1)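 Human transcription factors were made in yeast as GST fusions, captured on glutathione beads and barcoded with DNA. With a tag-only sample included, the pool was incubated with 200 nmole of a random double-stranded 16-mer DNA library in Tris/NaCl/DTT/glycerol buffer at room temperature for 30 min, then crosslinked with 0.1% formaldehyde after washing, ligated by proximity, amplified and sequenced. For binding signal, each hexamer's read frequency for a factor is divided by its frequency for the tag-only sample.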
# ELK1 = target: T2, ELK1 (Homo sapiens, UniProt P19419 1-428)
# T2 sequence: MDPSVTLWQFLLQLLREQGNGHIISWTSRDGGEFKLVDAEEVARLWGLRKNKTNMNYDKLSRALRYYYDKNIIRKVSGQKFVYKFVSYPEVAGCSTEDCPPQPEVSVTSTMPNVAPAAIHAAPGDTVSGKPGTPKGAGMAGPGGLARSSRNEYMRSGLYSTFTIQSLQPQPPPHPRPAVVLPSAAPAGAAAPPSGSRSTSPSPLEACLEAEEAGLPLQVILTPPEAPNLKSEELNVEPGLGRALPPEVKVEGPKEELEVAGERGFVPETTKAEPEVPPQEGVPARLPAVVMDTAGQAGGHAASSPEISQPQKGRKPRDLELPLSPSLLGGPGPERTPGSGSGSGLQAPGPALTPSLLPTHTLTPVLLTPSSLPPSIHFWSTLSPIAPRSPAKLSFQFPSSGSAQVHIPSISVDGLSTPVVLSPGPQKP
# Outline: as §1
# GABPA = target: T3, GABPA (Homo sapiens, UniProt Q06546 1-454)
# T3 sequence: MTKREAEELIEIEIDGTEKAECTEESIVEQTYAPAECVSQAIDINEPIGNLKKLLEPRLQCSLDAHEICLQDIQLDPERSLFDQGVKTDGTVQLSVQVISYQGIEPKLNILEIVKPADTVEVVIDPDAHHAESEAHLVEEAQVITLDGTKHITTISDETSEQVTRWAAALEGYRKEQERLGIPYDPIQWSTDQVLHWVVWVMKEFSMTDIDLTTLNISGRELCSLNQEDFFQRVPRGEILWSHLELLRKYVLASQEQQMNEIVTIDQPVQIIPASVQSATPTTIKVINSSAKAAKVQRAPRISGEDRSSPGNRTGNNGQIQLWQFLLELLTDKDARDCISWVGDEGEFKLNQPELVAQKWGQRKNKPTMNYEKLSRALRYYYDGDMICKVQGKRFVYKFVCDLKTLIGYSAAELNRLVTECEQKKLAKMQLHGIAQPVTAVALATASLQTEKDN
# Outline: as §1
# ERG = target: T4, ERG (Homo sapiens, UniProt P11308 1-479)
# T4 sequence: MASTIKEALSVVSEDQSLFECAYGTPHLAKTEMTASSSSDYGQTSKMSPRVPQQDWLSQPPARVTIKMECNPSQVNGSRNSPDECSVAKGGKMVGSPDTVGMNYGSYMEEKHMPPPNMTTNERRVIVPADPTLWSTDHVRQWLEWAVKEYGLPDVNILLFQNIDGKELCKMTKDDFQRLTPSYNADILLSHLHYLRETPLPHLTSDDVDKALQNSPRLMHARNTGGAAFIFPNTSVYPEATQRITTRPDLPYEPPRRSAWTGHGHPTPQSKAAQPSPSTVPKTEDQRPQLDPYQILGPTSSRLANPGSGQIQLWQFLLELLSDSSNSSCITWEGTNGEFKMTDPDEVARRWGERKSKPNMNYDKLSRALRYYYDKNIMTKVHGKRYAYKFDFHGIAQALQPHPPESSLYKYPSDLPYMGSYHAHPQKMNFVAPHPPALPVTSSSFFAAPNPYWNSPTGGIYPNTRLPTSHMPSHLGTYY
# Outline: as §1
# ELF1 = ELF1 (Homo sapiens, UniProt P32519 1-619)
# Outline: as §1
# EHF = target: T5, EHF (Homo sapiens, UniProt Q9NZC4 1-300)
# T5 sequence: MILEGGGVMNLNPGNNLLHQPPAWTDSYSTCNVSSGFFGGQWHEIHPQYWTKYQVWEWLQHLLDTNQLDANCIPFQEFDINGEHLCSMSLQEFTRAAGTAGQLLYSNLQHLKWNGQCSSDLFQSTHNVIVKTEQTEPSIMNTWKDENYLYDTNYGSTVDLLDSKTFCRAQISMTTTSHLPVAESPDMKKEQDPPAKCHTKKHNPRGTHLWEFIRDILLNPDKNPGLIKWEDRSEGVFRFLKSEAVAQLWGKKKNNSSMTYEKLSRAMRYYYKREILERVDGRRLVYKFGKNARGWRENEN
# Outline: as §1
# SPI1 = SPI1 (Homo sapiens, UniProt P17947 1-270)
# Outline: as §1
# SPIB = SPIB (Homo sapiens, UniProt Q01892 1-262)
# Outline: as §1
# ELK3 = target: T6, ELK3 (Homo sapiens, UniProt P41970 1-407)
# T6 sequence: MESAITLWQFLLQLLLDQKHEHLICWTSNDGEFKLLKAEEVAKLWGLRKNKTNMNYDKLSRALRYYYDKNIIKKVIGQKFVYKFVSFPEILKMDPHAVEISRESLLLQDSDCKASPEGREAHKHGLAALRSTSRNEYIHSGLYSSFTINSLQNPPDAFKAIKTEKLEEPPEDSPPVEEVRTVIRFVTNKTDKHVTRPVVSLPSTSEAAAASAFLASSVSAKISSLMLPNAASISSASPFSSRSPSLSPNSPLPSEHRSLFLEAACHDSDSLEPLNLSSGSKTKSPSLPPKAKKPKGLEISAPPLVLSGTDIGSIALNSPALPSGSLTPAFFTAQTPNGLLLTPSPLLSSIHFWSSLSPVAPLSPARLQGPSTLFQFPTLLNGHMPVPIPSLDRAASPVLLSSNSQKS
# Outline: as §1
# SPIB, sequence (Q01892 whole entry): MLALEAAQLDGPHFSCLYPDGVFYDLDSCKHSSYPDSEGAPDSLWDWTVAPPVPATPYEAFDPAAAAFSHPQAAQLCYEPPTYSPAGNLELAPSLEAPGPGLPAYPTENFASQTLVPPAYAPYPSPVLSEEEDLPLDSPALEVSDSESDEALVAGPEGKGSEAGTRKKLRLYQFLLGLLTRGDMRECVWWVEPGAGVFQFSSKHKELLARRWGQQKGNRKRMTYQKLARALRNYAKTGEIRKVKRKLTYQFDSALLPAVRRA
# ELF1, sequence (P32519 whole entry): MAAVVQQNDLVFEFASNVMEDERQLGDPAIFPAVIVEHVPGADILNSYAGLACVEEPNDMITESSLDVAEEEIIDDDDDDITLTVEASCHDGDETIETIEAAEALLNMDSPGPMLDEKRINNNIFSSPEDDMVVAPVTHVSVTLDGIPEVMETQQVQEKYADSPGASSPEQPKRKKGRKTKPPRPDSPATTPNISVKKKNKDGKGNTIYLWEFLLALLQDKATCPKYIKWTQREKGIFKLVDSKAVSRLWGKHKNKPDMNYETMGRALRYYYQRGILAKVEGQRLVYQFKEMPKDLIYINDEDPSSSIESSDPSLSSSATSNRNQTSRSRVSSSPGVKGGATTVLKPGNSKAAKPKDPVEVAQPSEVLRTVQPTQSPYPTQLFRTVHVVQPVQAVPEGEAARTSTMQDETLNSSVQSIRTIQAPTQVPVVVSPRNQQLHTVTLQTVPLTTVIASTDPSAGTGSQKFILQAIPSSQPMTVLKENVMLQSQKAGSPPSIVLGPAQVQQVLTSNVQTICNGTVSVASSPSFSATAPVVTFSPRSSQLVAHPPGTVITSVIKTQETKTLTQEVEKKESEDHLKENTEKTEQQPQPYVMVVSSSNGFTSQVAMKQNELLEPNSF
sequence,measurement,setting,value
TTTCAC,binding signal,FLI1,"1.39 fold enrichment (6-mer frequency, TF over GST control)"
same,binding signal,ELK1,"1.34 fold enrichment (6-mer frequency, TF over GST control)"
same,binding signal,GABPA,"1.37 fold enrichment (6-mer frequency, TF over GST control)"
same,binding signal,ERG,"1.33 fold enrichment (6-mer frequency, TF over GST control)"
same,binding signal,ELF1,"1.43 fold enrichment (6-mer frequency, TF over GST control)"
same,binding signal,EHF,"1.3 fold enrichment (6-mer frequency, TF over GST control)"
same,binding signal,SPI1,"1.34 fold enrichment (6-mer frequency, TF over GST control)"
same,binding signal,SPIB,"1.27 fold enrichment (6-mer frequency, TF over GST control)"
same,binding signal,ELK3,"1.39 fold enrichment (6-mer frequency, TF over GST control)"
TAAGAT,binding signal,FLI1,"1.17 fold enrichment (6-mer frequency, TF over GST control)"
same,binding signal,ELK1,"1.26 fold enrichment (6-mer frequency, TF over GST control)"
same,binding signal,GABPA,"1.19 fold enrichment (6-mer frequency, TF over GST control)"
same,binding signal,ERG,"1.21 fold enrichment (6-mer frequency, TF over GST control)"
same,binding signal,ELF1,"1.24 fold enrichment (6-mer frequency, TF over GST control)"
same,binding signal,EHF,"1.3 fold enrichment (6-mer frequency, TF over GST control)"
same,binding signal,SPI1,"1.21 fold enrichment (6-mer frequency, TF over GST control)"
same,binding signal,SPIB,"1.31 fold enrichment (6-mer frequency, TF over GST control)"
same,binding signal,ELK3,"1.2 fold enrichment (6-mer frequency, TF over GST control)"
ATTCCT,binding signal,FLI1,"1.46 fold enrichment (6-mer frequency, TF over GST control)"
same,binding signal,ELK1,"1.37 fold enrichment (6-mer frequency, TF over GST control)"
same,binding signal,GABPA,"1.28 fold enrichment (6-mer frequency, TF over GST control)"
same,binding signal,ERG,"1.27 fold enrichment (6-mer frequency, TF over GST control)"
same,binding signal,ELF1,"1.42 fold enrichment (6-mer frequency, TF over GST control)"
same,binding signal,EHF,"1.34 fold enrichment (6-mer frequency, TF over GST control)"
same,binding signal,SPI1,"1.46 fold enrichment (6-mer frequency, TF over GST control)"
same,binding signal,SPIB,"1.43 fold enrichment (6-mer frequency, TF over GST control)"
same,binding signal,ELK3,"1.3 fold enrichment (6-mer frequency, TF over GST control)"
TTAGTT,binding signal,FLI1,"1.36 fold enrichment (6-mer frequency, TF over GST control)"
same,binding signal,ELK1,"1.38 fold enrichment (6-mer frequency, TF over GST control)"
same,binding signal,GABPA,"1.18 fold enrichment (6-mer frequency, TF over GST control)"
same,binding signal,ERG,"1.24 fold enrichment (6-mer frequency, TF over GST control)"
same,binding signal,ELF1,"1.31 fold enrichment (6-mer frequency, TF over GST control)"
same,binding signal,EHF,"1.3 fold enrichment (6-mer frequency, TF over GST control)"
same,binding signal,SPI1,"1.27 fold enrichment (6-mer frequency, TF over GST control)"
same,binding signal,SPIB,"1.31 fold enrichment (6-mer frequency, TF over GST control)"
same,binding signal,ELK3,"1.31 fold enrichment (6-mer frequency, TF over GST control)"
TCTTCG,binding signal,FLI1,"1.45 fold enrichment (6-mer frequency, TF over GST control)"
same,binding signal,ELK1,"1.49 fold enrichment (6-mer frequency, TF over GST control)"
same,binding signal,GABPA,"1.45 fold enrichment (6-mer frequency, TF over GST control)"
same,binding signal,ERG,"1.41 fold enrichment (6-mer frequency, TF over GST control)"
same,binding signal,ELF1,"1.51 fold enrichment (6-mer frequency, TF over GST control)"
same,binding signal,EHF,"1.31 fold enrichment (6-mer frequency, TF over GST control)"
same,binding signal,SPI1,"1.47 fold enrichment (6-mer frequency, TF over GST control)"
same,binding signal,SPIB,"1.57 fold enrichment (6-mer frequency, TF over GST control)"
same,binding signal,ELK3,"1.49 fold enrichment (6-mer frequency, TF over GST control)"
TCCGAT,binding signal,FLI1,"1.32 fold enrichment (6-mer frequency, TF over GST control)"
same,binding signal,ELK1,"1.37 fold enrichment (6-mer frequency, TF over GST control)"
same,binding signal,GABPA,"1.17 fold enrichment (6-mer frequency, TF over GST control)"
same,binding signal,ERG,"1.51 fold enrichment (6-mer frequency, TF over GST control)"
same,binding signal,ELF1,"1.27 fold enrichment (6-mer frequency, TF over GST control)"
same,binding signal,EHF,"1.36 fold enrichment (6-mer frequency, TF over GST control)"
same,binding signal,SPI1,"1.29 fold enrichment (6-mer frequency, TF over GST control)"
same,binding signal,SPIB,"1.24 fold enrichment (6-mer frequency, TF over GST control)"
same,binding signal,ELK3,"1.27 fold enrichment (6-mer frequency, TF over GST control)"
ACAATA,binding signal,FLI1,"1.13 fold enrichment (6-mer frequency, TF over GST control)"
same,binding signal,ELK1,"1.12 fold enrichment (6-mer frequency, TF over GST control)"
same,binding signal,GABPA,"1.29 fold enrichment (6-mer frequency, TF over GST control)"
same,binding signal,ERG,"1.13 fold enrichment (6-mer frequency, TF over GST control)"
same,binding signal,ELF1,"1.1 fold enrichment (6-mer frequency, TF over GST control)"
same,binding signal,EHF,"1.16 fold enrichment (6-mer frequency, TF over GST control)"
same,binding signal,SPI1,"1.16 fold enrichment (6-mer frequency, TF over GST control)"
same,binding signal,SPIB,"1.2 fold enrichment (6-mer frequency, TF over GST control)"
same,binding signal,ELK3,"1.23 fold enrichment (6-mer frequency, TF over GST control)"
